Measurements as given in the supplement of paper PMC6555819.

Tested on: PPARa:RXRa (NR concentration 270 nM, RXRa partner concentration 90 nM)
Test: PBM binding z-score (relative to random genomic background probes); higher = stronger binding; sequences stand for … in GC…GCGATTGACAGCGTAGAATGAAGG
Summary of the method: (§1)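 On custom Agilent 4×180K arrays, double-stranded probes with 34-nt variable regions carried direct-repeat seeds, single-nucleotide variants, half-site ablations or random human genomic background. Ligand-free nuclear receptor dimers were applied for 1 h, and binding was read with antibodies against each partner (one per run). Binding z-scores come from regression-normalized fluorescence, with the random background probes as reference.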

Sequence	PBM binding z-score
TTACCAAGGTGAAGGTCGTTGACCCCTCTGTAGA	4.34
TAGCCTAGGTCAGACCGGGCCAGTATACGCTATA	1.61
CCTTACGGGTCAAGATTATAGCACGGGTGGTACG	4.61
CGAACTAGGTCACGAAAGGTCAAAGTCGAATGAC	6.49
ATCTCTAGGTAAAGTTAGTTCAGTGAATGCAAAT	0.661
AATACAGGGTCATCCTAGGCCAGAGTACGCACAG	6.4
TCTATTAGTTGAGTAGGGCAACCGAAACAGCGGA	0.964
TTTAGCAGGCCAGAGGGTCACTCAAGAGGTACGG	2.32
TCATATAGGTAAATCCTAGGTGAAAGTCCGATCT	1.47
CCTTACGGGTCACTCCAGGTAATAGCATCGGAGT	4.59
CCTTACGGGTCACTGACAAGTTATAGCATTTGGA	4.9
CCTACTGGACCAAAAAGGTCATTGATGCCGATAA	4.55
CGTCCAAGGTCAATGCTATGTCAGTGAAAGCATT	4.99
CCGACTGGGGCAGAAAGGCTACCATACCATCCGG	-0.338
CGAACGAGGGCATGATTTGATAGCAAATGCCGAT	0.783
CGTCCAAGGTTAGAGAGGTCAGTGAATGCCGAGT	3.11
GCGACTGGGGCAAAGCAGGTTAACATAAGGTTGG	1.41
CCTACTGGGCCATTCAGAGGTCATTTATCATATG	3.75
AGTCAAAGTTCACTAGGTAACGTAAGATTCAGCT	5.11
TGTCACAGTTCAAAGGTAACGTAAGTATCCACAC	4.26

Sequence	PBM binding z-score
TCTAGATGGTCACGGAGGTCACACACGACGGGTA	4.04
ATCTCTAGGTAACCAAGTTAAGTGAATGCCGAAC	0.58
ACTAGCAGGCCAAGGGGCACTCAAGATTAGTCCG	1.63
GCTGCTAGGTCAACTGATGCTCAGCTAAAGCTCG	3.79
TCTACTAGGTCAACGATGGTCAGCTAATCTGCTA	4.36
AGAACGAGGGCAATGAGGTGATAGCACGGGTGGC	1.72
ACTATTACTTGAGACGAGGGCAACCGATAGGTTG	0.44
GGAACGTGGGCATTCGAGTTGATAGCATGGCGAT	-1.09
CGAACGAGGGCATGAGTTGATAGCGAATGCCGAT	1.51
AGTCCAAGTTCATCTAGGTAACGTAAGATATGCT	2.59
GCTAGTTGGTCAGTATAAGGTCACACACCGGTCG	3.23
TCGAGTAGGTAAGGGGCATTCAGAATGGCGTCGA	0.747
GCTAGCAGGACATTTGGGTCACTCAATGACGGGC	1.31
TAACCAAGGTGAAGGTCGTTGATCCCTCTGTAGA	2.58
TAGCCTAGGTCAGATCGGGCCAATATACGCTATA	1.79
ATCTCTAGGTAAAGATAGTACAGTGAATGCAAAT	0.263
CAAACTAGGTGAAAGGTCAAAGTCGAGCCAACCA	7.39
CCTCGCAGGACAACAGGAGGTCAGAGCTGCCAGA	1.73
ACTAGCAGGCCAAGTTTTGGTCACTCAAACAAAG	-0.0813
ACTAGCAGGCCAAGGGTCGCTCAAGATTAGTCCG	2.36

Tested on: PPARg:RXRa (NR concentration 180 nM, RXRa partner concentration 90 nM)
Test: as above
Summary of the method: as §1

Sequence	PBM binding z-score
TTACCAAGGTGAAGGTCGTTGACCCCTCTGTAGA	3.79
TAGCCTAGGTCAGACCGGGCCAGTATACGCTATA	0.828
CCTTACGGGTCAAGATTATAGCACGGGTGGTACG	3.55
CGAACTAGGTCACGAAAGGTCAAAGTCGAATGAC	10.5
ATCTCTAGGTAAAGTTAGTTCAGTGAATGCAAAT	0.555
AATACAGGGTCATCCTAGGCCAGAGTACGCACAG	6.74
TCTATTAGTTGAGTAGGGCAACCGAAACAGCGGA	0.351
TTTAGCAGGCCAGAGGGTCACTCAAGAGGTACGG	2.08
TCATATAGGTAAATCCTAGGTGAAAGTCCGATCT	0.85
CCTTACGGGTCACTCCAGGTAATAGCATCGGAGT	3.75
CCTTACGGGTCACTGACAAGTTATAGCATTTGGA	4.26
CCTACTGGACCAAAAAGGTCATTGATGCCGATAA	2.13
CGTCCAAGGTCAATGCTATGTCAGTGAAAGCATT	3.66
CCGACTGGGGCAGAAAGGCTACCATACCATCCGG	0.703
CGAACGAGGGCATGATTTGATAGCAAATGCCGAT	0.992
CGTCCAAGGTTAGAGAGGTCAGTGAATGCCGAGT	0.589
GCGACTGGGGCAAAGCAGGTTAACATAAGGTTGG	1.62
CCTACTGGGCCATTCAGAGGTCATTTATCATATG	2.29
AGTCAAAGTTCACTAGGTAACGTAAGATTCAGCT	7.61
TGTCACAGTTCAAAGGTAACGTAAGTATCCACAC	4.43

Sequence	PBM binding z-score
TCTAGATGGTCACGGAGGTCACACACGACGGGTA	3.59
ATCTCTAGGTAACCAAGTTAAGTGAATGCCGAAC	0.376
ACTAGCAGGCCAAGGGGCACTCAAGATTAGTCCG	4.11
GCTGCTAGGTCAACTGATGCTCAGCTAAAGCTCG	2.66
TCTACTAGGTCAACGATGGTCAGCTAATCTGCTA	6.19
AGAACGAGGGCAATGAGGTGATAGCACGGGTGGC	1.75
ACTATTACTTGAGACGAGGGCAACCGATAGGTTG	0.912
GGAACGTGGGCATTCGAGTTGATAGCATGGCGAT	0.22
CGAACGAGGGCATGAGTTGATAGCGAATGCCGAT	1.34
AGTCCAAGTTCATCTAGGTAACGTAAGATATGCT	1.45
GCTAGTTGGTCAGTATAAGGTCACACACCGGTCG	1.38
TCGAGTAGGTAAGGGGCATTCAGAATGGCGTCGA	0.463
GCTAGCAGGACATTTGGGTCACTCAATGACGGGC	0.997
TAACCAAGGTGAAGGTCGTTGATCCCTCTGTAGA	3.03
TAGCCTAGGTCAGATCGGGCCAATATACGCTATA	0.875
ATCTCTAGGTAAAGATAGTACAGTGAATGCAAAT	1.13
CAAACTAGGTGAAAGGTCAAAGTCGAGCCAACCA	14.1
CCTCGCAGGACAACAGGAGGTCAGAGCTGCCAGA	0.326
ACTAGCAGGCCAAGTTTTGGTCACTCAAACAAAG	-0.156
ACTAGCAGGCCAAGGGTCGCTCAAGATTAGTCCG	4.99
